Test results as given in PubChem BioAssay (NCATS).
Records with an inconclusive call do not appear. The source made the active and inactive calls. Calls come from the whole dose curve; as a rule, active = well fitted curve in the direction sought with a large enough effect; inconclusive = small, poorly fitted or top-dose-only effect, or another doubt; inactive = no such curve, though single readings can be large; an effect the other way counts as inactive or inconclusive.

Tests used:
[1] = target: Rap guanine nucleotide exchange factor 3 (Homo sapiens) (UniProt O95398); assay: Confirmatory qHTS for agonist of cAMP-regulated guanine nucleotide exchange factor 3 (EPAC1) (AID 1645881);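 note: EPAC1 catalysed release of BODIPY-GDP from Rap1B seen as fluorescence loss; 100% = effect of cAMP agonist control; nearly all actives have a fitted effect of over 75% in size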
[2] = target: Rap guanine nucleotide exchange factor 4 (Homo sapiens) (UniProt Q8WZA2); assay: Confirmatory qHTS for agonist of cAMP-regulated guanine nucleotide exchange factor 4 (EPAC2) (AID 1645884);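 note: nucleotide exchange releases bodipy-GDP from Rap1 and this lowers its fluorescence; % is set by controls: 0 for no effect and ±100 for the full control effect; nearly all actives have a fitted effect of over 65% in size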
[3] = target: Rap guanine nucleotide exchange factor 4 (Homo sapiens) (UniProt Q8WZA2); assay: Confirmatory qHTS for antagonist of cAMP-regulated guanine nucleotide exchange factor 4 (EPAC2) (AID 1645885); note: nearly all actives have a fitted effect of over 25% in size; note: potency is the fitted concentration of half-maximal effect; for activity change, negative = inhibition: % is set by controls: 0 for no effect and ±100 for the full control effect
[4] = target: Rap guanine nucleotide exchange factor 3 (Homo sapiens) (UniProt O95398); assay: Counterscreen qHTS for antagonist of cAMP-regulated guanine nucleotide exchange factor 3 (EPAC1) (AID 1645888);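 note: fluorescence loss as bound BODIPY-GDP is released from Rap1B; % of control where 0% means no effect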
In short: (§1)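 Rap1B-BODIPY-GDP 250 nM + GDP 50 uM; cpds 7-pt, final 9.74 nM–152 uM (activator mode) or from 7.32 nM upwards (inhibitor mode); RT; FI 480/540 nm at 5 and 30 min, then ± cAMP, reread.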

[5] = target: Rap guanine nucleotide exchange factor 3 (Homo sapiens) (UniProt O95398); assay: Counterscreen qHTS for agonist of cAMP-regulated guanine nucleotide exchange factor 3 (EPAC1) (AID 1645889); note: % of control where 0% means no effect; nearly all actives have a fitted effect of over 40% in size
In short: as §1

Chain of Rap guanine nucleotide exchange factor 3 (Homo sapiens) (O95398 whole entry, looked up): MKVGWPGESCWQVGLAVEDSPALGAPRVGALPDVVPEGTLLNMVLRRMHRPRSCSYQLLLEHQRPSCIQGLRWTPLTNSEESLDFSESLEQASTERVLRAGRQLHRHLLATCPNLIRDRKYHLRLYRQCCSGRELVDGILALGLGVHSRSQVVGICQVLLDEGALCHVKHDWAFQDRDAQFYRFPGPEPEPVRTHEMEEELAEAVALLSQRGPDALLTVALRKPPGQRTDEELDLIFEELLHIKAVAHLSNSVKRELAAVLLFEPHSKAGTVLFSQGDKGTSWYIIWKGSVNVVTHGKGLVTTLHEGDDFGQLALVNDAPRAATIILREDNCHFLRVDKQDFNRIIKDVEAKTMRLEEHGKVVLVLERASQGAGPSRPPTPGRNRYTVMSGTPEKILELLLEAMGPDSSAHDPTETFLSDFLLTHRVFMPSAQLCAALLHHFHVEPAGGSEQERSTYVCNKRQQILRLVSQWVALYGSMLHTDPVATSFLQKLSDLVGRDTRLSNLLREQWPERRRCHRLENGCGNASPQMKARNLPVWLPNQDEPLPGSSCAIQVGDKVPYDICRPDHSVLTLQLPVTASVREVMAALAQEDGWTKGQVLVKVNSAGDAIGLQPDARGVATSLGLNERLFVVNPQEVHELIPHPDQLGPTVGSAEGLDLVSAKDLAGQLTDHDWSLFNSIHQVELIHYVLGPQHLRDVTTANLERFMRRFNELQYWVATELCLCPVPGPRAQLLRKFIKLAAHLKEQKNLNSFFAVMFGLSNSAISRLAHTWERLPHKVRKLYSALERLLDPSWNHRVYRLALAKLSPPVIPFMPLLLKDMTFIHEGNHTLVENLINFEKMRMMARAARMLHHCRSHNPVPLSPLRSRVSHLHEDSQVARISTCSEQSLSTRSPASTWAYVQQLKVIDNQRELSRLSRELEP
Chain of Rap guanine nucleotide exchange factor 4 (Homo sapiens) (Q8WZA2 whole entry, looked up): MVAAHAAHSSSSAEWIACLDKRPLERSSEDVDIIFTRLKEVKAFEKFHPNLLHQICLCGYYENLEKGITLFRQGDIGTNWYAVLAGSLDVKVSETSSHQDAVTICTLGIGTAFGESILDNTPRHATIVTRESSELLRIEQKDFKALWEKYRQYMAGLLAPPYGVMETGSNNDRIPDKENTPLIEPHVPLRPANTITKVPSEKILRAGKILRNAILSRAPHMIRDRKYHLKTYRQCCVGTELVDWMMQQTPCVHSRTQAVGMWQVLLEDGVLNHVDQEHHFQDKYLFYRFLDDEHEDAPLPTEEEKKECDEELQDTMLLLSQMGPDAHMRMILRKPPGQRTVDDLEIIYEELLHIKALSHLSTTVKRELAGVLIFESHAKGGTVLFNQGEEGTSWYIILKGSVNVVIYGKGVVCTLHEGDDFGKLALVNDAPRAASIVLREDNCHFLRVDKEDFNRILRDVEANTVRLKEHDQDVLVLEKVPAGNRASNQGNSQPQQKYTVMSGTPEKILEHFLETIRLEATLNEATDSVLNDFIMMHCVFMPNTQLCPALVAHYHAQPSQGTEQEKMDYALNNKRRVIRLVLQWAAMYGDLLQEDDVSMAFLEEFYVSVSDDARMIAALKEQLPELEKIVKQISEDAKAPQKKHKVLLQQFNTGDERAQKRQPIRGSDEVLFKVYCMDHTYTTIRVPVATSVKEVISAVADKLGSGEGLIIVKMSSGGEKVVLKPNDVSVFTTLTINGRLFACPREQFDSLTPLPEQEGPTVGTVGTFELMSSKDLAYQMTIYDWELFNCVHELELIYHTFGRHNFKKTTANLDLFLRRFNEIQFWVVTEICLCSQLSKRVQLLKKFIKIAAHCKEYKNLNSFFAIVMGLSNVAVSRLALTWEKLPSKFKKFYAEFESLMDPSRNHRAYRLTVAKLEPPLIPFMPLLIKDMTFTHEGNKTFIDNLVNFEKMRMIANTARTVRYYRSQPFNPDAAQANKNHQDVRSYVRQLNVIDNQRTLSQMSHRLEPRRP

CCOc1ncccc1C(=O)OC(C)C(=O)Nc1ccc(Cl)cn1 (stereo not given)
inactive: Potency [1] | activation [2] 7.63% [at 17.1 µM, percent relative to cAMP agonist control] | activity change, negative = inhibition [4] -16.3% [at 30.8 µM] | activation [5] 15.5% [at 30.8 µM]
active: Potency [3] 213 nM

COc1cccc(C2CC(c3cccs3)=NN2C(=O)c2ccco2)c1O (stereo not given)
inactive: Potency [1] | activation [2] 3.1% [at 17.1 µM, percent relative to cAMP agonist control] | Potency [3] | activity change, negative = inhibition [4] -12.7% [at 30.8 µM] | activation [5] 8.43% [at 30.8 µM]

Fc1cccc(Cc2c(-c3ccc(Cl)cc3)nc3ccc(Cl)cn23)c1
inactive: Potency [1] | activation [2] 7.12% [at 17.1 µM, percent relative to cAMP agonist control] | Potency [3] | activity change, negative = inhibition [4] -4.02% [at 30.8 µM] | activation [5] 23% [at 30.8 µM]

Cc1ccc(C)n1-c1ccc(C(=O)/C=C/N(C)C)cc1
inactive: Potency [1] | activation [2] 4.94% [at 17.1 µM, percent relative to cAMP agonist control] | Potency [3] | activity change, negative = inhibition [4] -17.3% [at 30.8 µM] | activation [5] 0.307% [at 30.8 µM]

CCCN1C(=O)c2ccccc2NC1c1ccc(OC)c(CSc2ccccn2)c1 (stereo not given)
inactive: Potency [1] | Potency [2] | Potency [3] | Potency [4] | Potency [5]

COc1ccc2sc(-c3ccc(N(C)C)cc3)c(C#CC(C)(C)O)c2c1
inactive: Potency [1] | Potency [2] | Potency [3] | Potency [4] | Potency [5]

Cc1ccc(N(Cc2cccs2)C(=O)c2ccco2)cc1
inactive: Potency [1] | Potency [2] | Potency [3] | Potency [4] | Potency [5]

CC(C)c1cccc(-c2ccc3c(c2)S(=O)(=O)c2cccc(C(=O)O)c2C3=O)c1
inactive: Potency [1] | Potency [2] | Potency [3] | Potency [4] | Potency [5]

CC1CC2(NC(=O)NC2=O)C(C)CN1C (stereo not given)
inactive: Potency [1] | Potency [2] | Potency [3] | Potency [4] | Potency [5]

CCOP(=O)(OCC)C(Cc1ccc(OC)c(OC)c1)N=C(c1ccccc1)c1ccccc1 (stereo not given)
inactive: Potency [1] | activation [2] 4.61% [at 17.1 µM, percent relative to cAMP agonist control] | Potency [3] | activity change, negative = inhibition [4] -11.3% [at 30.8 µM] | activation [5] 17.1% [at 30.8 µM]

CCOc1ccccc1Cn1c(=O)oc2ccc(C)cc21
inactive: Potency [1] | Potency [2] | Potency [3] | Potency [4] | Potency [5]

CC(=Cc1ccccc1)C=C1SC(=S)N(CCCC(=O)Nc2ccc(C(=O)O)cc2)C1=O
inactive: Potency [1] | Potency [2] | Potency [3] | Potency [4] | Potency [5]

Cc1ccc2oc(=O)n(CCOc3ccccc3C)c2c1
inactive: Potency [1] | activation [2] 11.2% [at 17.1 µM, percent relative to cAMP agonist control] | Potency [3] | activity change, negative = inhibition [4] -6.86% [at 30.8 µM] | activation [5] 15.6% [at 30.8 µM]

CC(C)N1CCc2c(sc(NC(=O)c3ccc(S(=O)(=O)N4CCc5ccccc54)cc3)c2C(N)=O)C1
inactive: Potency [1] | Potency [2] | Potency [3] | Potency [4] | Potency [5]

CC1CCCCN1S(=O)(=O)c1ccc(C(=O)Nc2nnc(-c3ccccc3Cl)o2)cc1 (stereo not given)
inactive: Potency [1] | activation [2] 0% [at 17.1 µM, percent relative to cAMP agonist control] | Potency [3] | activity change, negative = inhibition [4] -13.1% [at 30.8 µM] | activation [5] 16.2% [at 30.8 µM]

Cc1[nH]c(=O)nc(SCc2cccc(Cl)c2)c1C#N
inactive: Potency [1] | Potency [2] | Potency [3] | Potency [4] | Potency [5]

O=c1[nH]c(C2CCN(S(=O)(=O)c3ccccc3F)CC2)nc2c1nnn2Cc1ccc(F)cc1
inactive: Potency [1] | Potency [2] | Potency [3] | Potency [4] | Potency [5]

Cc1ccc(CSC2=NCCN2S(=O)(=O)c2ccc(F)cc2)cc1
inactive: Potency [1] | activation [2] 1.66% [at 17.1 µM, percent relative to cAMP agonist control] | Potency [3] | activity change, negative = inhibition [4] -7.41% [at 30.8 µM] | activation [5] 4.55% [at 30.8 µM]

O=C(O)COc1ccc(/C=N/NC(=O)c2ccc(-c3csc(Nc4ccc(Cl)cc4)n3)cc2)cc1
inactive: Potency [1] | Potency [2] | Potency [3] | Potency [4] | Potency [5]

CCOc1ccc(-n2c(C)nc3cc(C(=O)NCc4ccc(C)cc4)ccc32)cc1
inactive: Potency [1] | Potency [2] | Potency [3] | Potency [4] | Potency [5]

COC(=O)c1ccc2nc(-c3ccco3)c(Cc3ccc(OC)cc3C)n2c1
inactive: Potency [1] | Potency [2] | Potency [3] | Potency [4] | Potency [5]

Cc1oc2c(O)c(O)ccc2c(=O)c1-c1cnn(-c2ccccc2)c1
inactive: Potency [1] | activation [2] 2.28% [at 17.1 µM, percent relative to cAMP agonist control] | Potency [3] | activity change, negative = inhibition [4] -26.8% [at 30.8 µM] | activation [5] 28.8% [at 30.8 µM]

C/C(CC(=O)N1CCCC1)=N\NC(=O)c1cc2ccccc2cc1O
inactive: Potency [1] | Potency [2] | Potency [3] | Potency [4] | Potency [5]

Cc1nn(-c2ccccc2)c(C)c1-c1cc(C(=O)N/N=C/c2ccc(O)cc2)[nH]n1
inactive: Potency [1] | activation [2] -7.34% [at 17.1 µM, percent relative to cAMP agonist control] | Potency [3] | activity change, negative = inhibition [4] -7.56% [at 30.8 µM] | activation [5] 9.11% [at 30.8 µM]

C=CCc1ccccc1OCc1nc2ccccc2n1CC
inactive: Potency [1] | Potency [2] | Potency [3] | Potency [4] | Potency [5]

O=C(Nc1ccc(N2CCC(N3CCCCC3)CC2)c(C(=O)O)c1)c1ccc(Br)cc1
inactive: Potency [1] | Potency [2] | outcome [3] inactive; activator; fitted 1.6944 uM [at 12.7 µM] | Potency [4] | Potency [5]

O=C1CC(c2c(F)cccc2Cl)c2c(ccc3ccccc23)N1 (stereo not given)
inactive: Potency [1] | Potency [2] | Potency [3] | Potency [4] | Potency [5]

CCc1noc(C)c1C(=O)N1CCCSC1=Nc1ccccc1Cl
inactive: Potency [1] | activation [2] 0.52% [at 17.1 µM, percent relative to cAMP agonist control] | Potency [3] | activity change, negative = inhibition [4] -10.8% [at 30.8 µM] | activation [5] -1.65% [at 30.8 µM]

Oc1ccc(NCc2ccc(OCc3ccccc3)cc2)cc1
inactive: Potency [1] | Potency [2] | Potency [3] | Potency [4] | activation [5] 16.4% [at 30.8 µM]

CSc1ccccc1NC(=O)CN1c2ccccc2CC1C (stereo not given)
inactive: Potency [1] | activation [2] 8.71% [at 17.1 µM, percent relative to cAMP agonist control] | Potency [3] | activity change, negative = inhibition [4] -0.569% [at 30.8 µM] | activation [5] 44.6% [at 30.8 µM]

Cn1c(=O)c2c(SCc3cccnc3)nc(CC(C)(C)C)nc2n(C)c1=O
inactive: Potency [1] | activation [2] 6.82% [at 17.1 µM, percent relative to cAMP agonist control] | Potency [3] | activity change, negative = inhibition [4] -15.2% [at 30.8 µM] | activation [5] 9.84% [at 30.8 µM]

CCOC(=O)N(C)c1c(CC)nc2c(OCc3ccc(C(F)(F)F)cc3)cccn12
inactive: Potency [1] | Potency [2] | Potency [3] | Potency [4] | Potency [5]

Cc1ccc(/C=C(\CCC(=O)O)c2nc3ccccc3s2)cc1[N+](=O)[O-]
inactive: Potency [1] | activation [2] 6.79% [at 17.1 µM, percent relative to cAMP agonist control] | Potency [3] | activity change, negative = inhibition [4] -11.2% [at 30.8 µM] | activation [5] 0.0676% [at 30.8 µM]

CCC(=O)N(CCC(c1ccccc1)c1ccc2c(c1)OCO2)Cc1ccc(OC(C)C)cc1 (stereo not given)
inactive: Potency [1] | Potency [2] | Potency [3] | Potency [4] | Potency [5]

CCOc1ccc(/C=C/C(=O)c2c(O)c3ccccc3oc2=O)cc1
inactive: Potency [1] | Potency [2] | Potency [3] | Potency [4] | Potency [5]

O=C(/C=C/c1ccco1)NC(=S)Nc1cccc(-c2nc3ccccc3o2)c1
inactive: Potency [1] | activation [2] -2.07% [at 17.1 µM, percent relative to cAMP agonist control] | Potency [3] | activity change, negative = inhibition [4] -12.8% [at 30.8 µM] | activation [5] 10.2% [at 30.8 µM]

COc1cc(-c2cc(OC)c3c(C)oc(C)c3c(=O)c2)ccc1OC(=O)c1ccc(C)cc1
inactive: Potency [1] | Potency [2] | Potency [3] | Potency [4] | Potency [5]

COc1cc(O)c(C(CC(=O)N2CCCC(C)C2)c2ccc3c(c2)OCO3)c(OC)c1 (stereo not given)
inactive: Potency [1] | activation [2] -10.6% [at 17.1 µM, percent relative to cAMP agonist control] | Potency [3] | activity change, negative = inhibition [4] -20% [at 30.8 µM] | activation [5] 13.2% [at 30.8 µM]

COc1cc(/C=C(\C#N)c2nc3ccc(C)cc3[nH]2)ccc1OCc1ccc(C)cc1
inactive: Potency [1] | Potency [2] | Potency [3] | Potency [4] | Potency [5]

COc1ccc(S(=O)(=O)NC(=O)C2(C)CCN2C(=O)C2(c3ccccc3)CCCC2)cc1 (stereo not given)
inactive: Potency [1] | activation [2] -3.86% [at 17.1 µM, percent relative to cAMP agonist control] | Potency [3] | activity change, negative = inhibition [4] -2.65% [at 30.8 µM] | activation [5] -0.406% [at 30.8 µM]

N#C/C(=C/c1ccc(-c2ccc(S(N)(=O)=O)cc2)o1)c1nc2ccccc2s1
inactive: Potency [1] | activation [2] -24.7% [at 17.1 µM, percent relative to cAMP agonist control] | Potency [3] | activity change, negative = inhibition [4] 5.29% [at 30.8 µM] | activation [5] -62% [at 30.8 µM]

CC[C@@H]1CC=C[C@H]2[C@H]1C(=O)N(Cc1ccccc1)[C@H]2c1ccc(C(F)(F)F)cc1
inactive: Potency [1] | Potency [2] | Potency [3] | Potency [4] | Potency [5]
